Results filed as inconclusive are left out. Activity calls are given as the source filed them. Calls follow the shape of the dose curve; as a rule, active = well fitted curve in the direction sought with a large enough effect; inconclusive = small, poorly fitted or top-dose-only effect, or another doubt; inactive = no such curve, though single readings can be large; an effect the other way counts as inactive or inconclusive.
Legend:
MCC-13 = test: qHTS assay to identify novel small-molecules to repurpose for Merkel cell carcinoma treatment (AID 1296009); details: MCC and control cell lines, CellTiter-Glo viability, 72 h; series mostly up to 46 µM; also: nearly all actives have a fitted effect of over 60% in size
Outline: (§1)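 Luminescence from CellTiter-Glo, read 10 min after addition at room temperature, reported viability following a 72 hr, 37 degree celsius treatment with NPC or MIPE compounds in titration; values normalized to plate controls.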

MCC-26 = test: as above; details: MCC and control cell lines, CellTiter-Glo viability, 72 h; series mostly up to 46 µM
Outline: as §1

MKL-1 = test: as above; details: MCC and control cell lines, CellTiter-Glo viability, 72 h; series mostly up to 46 µM
Outline: as §1

MKL-2 = test: as above; details: MCC and control cell lines, CellTiter-Glo viability, 72 h; series mostly up to 46 µM
Outline: as §1

NIH3T3 = test: as above; details: MCC and control cell lines, CellTiter-Glo viability, 72 h; at 44.8 µM (top of the series) unless noted
Outline: as §1

UISO = test: as above; details: MCC and control cell lines, CellTiter-Glo viability, 72 h; series mostly up to 46 µM
Outline: as §1

WaGa = test: as above; details: MCC and control cell lines, CellTiter-Glo viability, 72 h; series mostly up to 46 µM
Outline: as §1

C33A = test: Primary qHTS to identify gynecologic anti-cancer compounds using libraries of approved drugs and bioactive compounds (AID 1345084); details: Gynecologic cancer cell panel viability, ATPlite luminescence, 48 h; series mostly up to 57.5 µM; also: nearly all actives have a fitted effect of over 55% in size; also: potency is read from the fitted curve at half-maximal effect
Outline: (§2)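 Cells, 1,000 per well, plated 16 h, then exposed 48 h at 37 C to compounds. Viability by ATPlite luminescence after 15 min at room temperature.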

CAOV3 = test: as above; details: Gynecologic cancer cell panel viability, ATPlite luminescence, 48 h; series mostly up to 57.5 µM
Outline: as §2

Es-2 = test: as above; details: Gynecologic cancer cell panel viability, ATPlite luminescence, 48 h; series mostly up to 57.5 µM
Outline: as §2

HeLa = test: as above; details: Gynecologic cancer cell panel viability, ATPlite luminescence, 48 h; series mostly up to 57.5 µM
Outline: as §2

Hek293T = test: as above; details: Gynecologic cancer cell panel viability, ATPlite luminescence, 48 h, control line for the selectivity index; series mostly up to 57.5 µM
Outline: as §2

JEG-3 = test: as above; details: Gynecologic cancer cell panel viability, ATPlite luminescence, 48 h; series mostly up to 57.5 µM
Outline: as §2

OV90 = test: as above; details: Gynecologic cancer cell panel viability, ATPlite luminescence, 48 h; series mostly up to 57.5 µM
Outline: as §2

PA-1 = test: as above; details: Gynecologic cancer cell panel viability, ATPlite luminescence, 48 h; series mostly up to 57.5 µM
Outline: as §2

SKOV3 = test: as above; details: Gynecologic cancer cell panel viability, ATPlite luminescence, 48 h; series mostly up to 57.5 µM
Outline: as §2

Tov-21-G = test: as above; details: Gynecologic cancer cell panel viability, ATPlite luminescence, 48 h; series mostly up to 57.5 µM
Outline: as §2

Tov112D = test: as above; details: Gynecologic cancer cell panel viability, ATPlite luminescence, 48 h; series mostly up to 57.5 µM
Outline: as §2

CASKI = test: as above; details: Gynecologic cancer cell panel viability, ATPlite luminescence, 48 h; series mostly up to 57.5 µM
Outline: as §2

[1] = Drug repurposing screens with cells derived from glioblastoma tumor samples (AID 1345199); details: GBM patient neurospheres viability, ATP luminescence, 48 h; also: nearly all actives have a fitted effect of over 40% in size
Outline: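 Primary testing used CD133+ neurospheres from four GBM patients, seven concentrations, 48 h exposure and ATP-based viability; confirmation added three slower-growing patient lines.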

[2] = at 45.9 µM (top of the series), tumour line B
[3] = at 45.9 µM (top of the series), tumour line D
[4] = at 46 µM (top of the series), tumour line A
% is scaled to controls: 0 for no effect and ±100 for the full control effect.

O=c1[nH]c2cc(Cl)ccc2n1C1CCNCC1
inactive: Potency (MCC-13) | Potency (MCC-26) | Potency (MKL-1) | Potency (MKL-2) | outcome (NIH3T3) | Potency (UISO) | Potency (WaGa) | Potency (C33A) | Potency (CAOV3) | Potency (Es-2) | Potency (HeLa) | Potency (Hek293T) | Potency (JEG-3) | Potency (OV90) | Potency (PA-1) | Potency (SKOV3) | Potency (Tov-21-G) | Potency (Tov112D)

CCc1ccc(C2CCNCC2)cc1
inactive: Potency (MCC-13) | Potency (MCC-26) | Potency (MKL-1) | Potency (MKL-2) | Potency (UISO) | Potency (WaGa) | Potency (C33A) | Potency (CAOV3) | Potency (CASKI) | Potency (Es-2) | Potency (HeLa) | Potency (Hek293T) | Potency (JEG-3) | Potency (OV90) | Potency (PA-1) | Potency (SKOV3) | Potency (Tov-21-G) | Potency (Tov112D)

NC(=O)OCCCc1ccccc1
inactive: Potency (MCC-13) | Potency (MCC-26) | Potency (MKL-1) | Potency (MKL-2) | outcome (NIH3T3) | Potency (UISO) | Potency (WaGa) | Potency (C33A) | Potency (CASKI) | Potency (Es-2) | Potency (HeLa) | Potency (Hek293T) | Potency (JEG-3) | Potency (OV90) | Potency (PA-1) | Potency (SKOV3) | Potency (Tov-21-G) | Potency (Tov112D) | activity, negative = cell killing [1, 2] 0.315% | activity, negative = cell killing [1, 3] -23.1%

C[C@@H]1CN(C2CCC(C#N)(c3ccc(F)cc3)CC2)CC[C@]1(C(=O)O)c1ccccc1 (some centres undefined)
inactive: Potency (MCC-13) | Potency (MCC-26) | Potency (MKL-1) | Potency (MKL-2) | outcome (NIH3T3) | Potency (UISO) | Potency (WaGa) | Potency (C33A) | Potency (CAOV3) | Potency (CASKI) | Potency (Es-2) | Potency (HeLa) | Potency (Hek293T) | Potency (JEG-3) | Potency (OV90) | Potency (PA-1) | Potency (SKOV3) | Potency (Tov-21-G) | Potency (Tov112D) | activity, negative = cell killing ([1]; at 21.2 µM (top of the series), tumour line B) -8.19% | activity, negative = cell killing ([1]; at 21.2 µM (top of the series), tumour line D) -4.39%

Cc1ccc(N=CN(C)C=Nc2ccc(C)cc2C)c(C)c1
inactive: Potency (MCC-13) | Potency (MCC-26) | Potency (MKL-1) | Potency (MKL-2) | outcome (NIH3T3) | Potency (UISO) | Potency (WaGa) | Potency (C33A) | Potency (CAOV3) | Potency (CASKI) | Potency (Es-2) | Potency (HeLa) | Potency (Hek293T) | Potency (JEG-3) | Potency (OV90) | Potency (PA-1) | Potency (SKOV3) | Potency (Tov-21-G) | Potency (Tov112D) | activity, negative = cell killing [1, 2] -15.5% | activity, negative = cell killing [1, 3] -9.79%

C1CN2CCC1CC2
inactive: Potency (MCC-13) | Potency (MCC-26) | Potency (MKL-1) | Potency (MKL-2) | outcome (NIH3T3) | Potency (UISO) | Potency (WaGa) | Potency (C33A) | Potency (CAOV3) | Potency (CASKI) | Potency (Es-2) | Potency (HeLa) | Potency (Hek293T) | Potency (JEG-3) | Potency (PA-1) | Potency (Tov-21-G) | Potency (Tov112D)
active: Potency (OV90) 25.1 µM

CCOC(=O)C(c1c(O)c2ccccc2oc1=O)c1c(O)c2ccccc2oc1=O
inactive: Potency (MCC-13) | Potency (MCC-26) | Potency (MKL-1) | Potency (MKL-2) | outcome (NIH3T3) | Potency (UISO) | Potency (WaGa) | Potency (C33A) | Potency (CAOV3) | Potency (CASKI) | Potency (Es-2) | Potency (HeLa) | Potency (Hek293T) | Potency (JEG-3) | Potency (OV90) | Potency (PA-1) | Potency (SKOV3) | Potency (Tov-21-G) | Potency (Tov112D)

CC1Sc2c(C(=O)O)c(=O)c3cc(F)c(N4CCNCC4)cc3n21 (centres undefined)
inactive: Potency (MCC-13) | Potency (MCC-26) | Potency (MKL-1) | Potency (MKL-2) | outcome (NIH3T3) | Potency (UISO) | Potency (C33A) | Potency (CAOV3) | Potency (CASKI) | Potency (Es-2) | Potency (HeLa) | Potency (Hek293T) | Potency (JEG-3) | Potency (OV90) | Potency (PA-1) | Potency (Tov-21-G) | Potency (Tov112D)

COCC(=O)N(c1c(C)cccc1C)C(C)C(=O)OC (centres undefined)
inactive: Potency (MCC-13) | Potency (MCC-26) | Potency (MKL-1) | Potency (MKL-2) | outcome (NIH3T3) | Potency (UISO) | Potency (WaGa) | Potency (C33A) | Potency (CAOV3) | Potency (CASKI) | Potency (Es-2) | Potency (HeLa) | Potency (Hek293T) | Potency (JEG-3) | Potency (OV90) | Potency (PA-1) | Potency (SKOV3) | Potency (Tov-21-G) | Potency (Tov112D) | activity, negative = cell killing [1, 2] -6.18% | activity, negative = cell killing [1, 3] -6.37%

COP(=O)(OC)C(O)C(Cl)(Cl)Cl (centres undefined)
inactive: Potency (MCC-13) | Potency (MCC-26) | Potency (MKL-1) | Potency (MKL-2) | outcome (NIH3T3) | Potency (UISO) | Potency (WaGa) | Potency (C33A) | Potency (CASKI) | Potency (Es-2) | Potency (HeLa) | Potency (Hek293T) | Potency (JEG-3) | Potency (OV90) | Potency (PA-1) | Potency (SKOV3) | Potency (Tov-21-G) | Potency (Tov112D) | activity, negative = cell killing [1, 2] -5.86% | activity, negative = cell killing [1, 3] -9.43% | activity, negative = cell killing [1, 4] -20.1%

COc1cc(N)c(Cl)cc1C(=O)NC1CN2CCC1CC2 (centres undefined)
inactive: Potency (MCC-13) | Potency (MCC-26) | Potency (MKL-1) | Potency (MKL-2) | outcome (NIH3T3) | Potency (UISO) | Potency (WaGa) | Potency (C33A) | Potency (CAOV3) | Potency (CASKI) | Potency (Es-2) | Potency (HeLa) | Potency (Hek293T) | Potency (JEG-3) | Potency (OV90) | Potency (PA-1) | Potency (SKOV3) | Potency (Tov-21-G) | Potency (Tov112D) | activity, negative = cell killing [1, 2] -1.32% | activity, negative = cell killing [1, 3] 1.82%

ClCCCN1CCN(c2cccc(Cl)c2)CC1
inactive: Potency (MCC-13) | Potency (MCC-26) | Potency (MKL-1) | Potency (MKL-2) | outcome (NIH3T3) | Potency (UISO) | Potency (C33A) | Potency (CAOV3) | Potency (CASKI) | Potency (Es-2) | Potency (HeLa) | Potency (Hek293T) | Potency (JEG-3) | Potency (OV90) | Potency (PA-1) | Potency (SKOV3) | Potency (Tov-21-G) | Potency (Tov112D)

CN1C(=O)CN=C(c2ccccc2)c2cc([N+](=O)[O-])ccc21
inactive: Potency (MCC-13) | Potency (MCC-26) | Potency (MKL-1) | Potency (MKL-2) | outcome (NIH3T3) | Potency (UISO) | Potency (WaGa) | Potency (C33A) | Potency (CAOV3) | Potency (CASKI) | Potency (Es-2) | Potency (HeLa) | Potency (Hek293T) | Potency (JEG-3) | Potency (OV90) | Potency (PA-1) | Potency (Tov-21-G) | Potency (Tov112D) | activity, negative = cell killing [1, 2] 1.05% | activity, negative = cell killing [1, 3] -22.1% | activity, negative = cell killing [1, 4] -31.9%

C[N+](C)(C)CCOC(=O)C(O)(c1ccccc1)c1ccccc1
inactive: Potency (MCC-13) | Potency (MCC-26) | Potency (MKL-1) | Potency (MKL-2) | Potency (UISO) | Potency (WaGa) | Potency (C33A) | Potency (CAOV3) | Potency (CASKI) | Potency (Es-2) | Potency (HeLa) | Potency (Hek293T) | Potency (JEG-3) | Potency (OV90) | Potency (PA-1) | Potency (SKOV3) | Potency (Tov-21-G) | Potency (Tov112D) | activity, negative = cell killing [1, 2] -4.79% | activity, negative = cell killing [1, 3] -23.3%

Source: PubChem BioAssay (NCATS)
